In PMC7862700, “An all-to-all approach to the identification of sequence-specific readers for epigenetic DNA modifications on cytosine”:

Assays:
Experiment in all cases: DAPPL (digital affinity profiling via proximity ligation, sequencing); 10 mM Tris-HCl pH 7.5, 50 mM NaCl, 1 mM DTT, 4% glycerol, room temperature, 30 min; GST-TFs on glutathione beads, 16-mer random dsDNA library, 0.1% formaldehyde crosslink after washing; high values mean tight binding
Conditions in all cases: protein: recombinant; tags: N-terminal GST; dsDNA, one strand shown
[1] = biological target: T1, FLI1 (Homo sapiens, UniProt Q01543 1-452)
T1 sequence: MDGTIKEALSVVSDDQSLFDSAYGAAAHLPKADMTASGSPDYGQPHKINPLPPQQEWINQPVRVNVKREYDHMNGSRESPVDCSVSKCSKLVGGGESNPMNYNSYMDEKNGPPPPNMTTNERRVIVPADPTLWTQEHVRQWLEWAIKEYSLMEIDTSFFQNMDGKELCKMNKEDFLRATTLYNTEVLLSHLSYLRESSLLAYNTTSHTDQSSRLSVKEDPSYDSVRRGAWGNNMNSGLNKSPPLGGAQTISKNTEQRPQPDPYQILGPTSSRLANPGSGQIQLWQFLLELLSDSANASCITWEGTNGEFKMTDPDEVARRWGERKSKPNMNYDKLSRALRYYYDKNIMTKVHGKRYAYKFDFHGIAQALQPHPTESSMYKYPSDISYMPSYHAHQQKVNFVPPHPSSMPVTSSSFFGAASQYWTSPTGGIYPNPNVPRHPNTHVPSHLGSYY
Summary of the method: (§1)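 Each value of binding signal is a hexamer's read frequency for a factor divided by the same hexamer's frequency in the tag-only sample. Barcoded, bead-captured GST fusions of human transcription factors made in yeast were pooled with that sample and incubated with 200 nmole of a random double-stranded 16-mer DNA library in Tris/NaCl/DTT/glycerol buffer at room temperature for 30 min. Washing, 0.1% formaldehyde crosslinking, proximity ligation, PCR and Illumina NextSeq500 sequencing followed.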

[2] = biological target: T2, ELK1 (Homo sapiens, UniProt P19419 1-428)
T2 sequence: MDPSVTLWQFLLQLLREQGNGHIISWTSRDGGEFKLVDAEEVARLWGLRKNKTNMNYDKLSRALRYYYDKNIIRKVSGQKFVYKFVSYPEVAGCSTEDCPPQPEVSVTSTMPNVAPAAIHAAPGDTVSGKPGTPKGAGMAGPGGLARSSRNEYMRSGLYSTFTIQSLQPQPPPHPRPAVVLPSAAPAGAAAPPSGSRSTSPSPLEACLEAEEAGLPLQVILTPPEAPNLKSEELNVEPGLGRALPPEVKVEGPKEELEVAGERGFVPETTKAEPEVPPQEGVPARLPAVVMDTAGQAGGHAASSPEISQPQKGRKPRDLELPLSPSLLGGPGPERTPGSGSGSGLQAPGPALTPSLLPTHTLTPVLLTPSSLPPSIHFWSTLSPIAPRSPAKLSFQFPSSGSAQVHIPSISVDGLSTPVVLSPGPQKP
Summary of the method: as §1

[3] = biological target: T3, GABPA (Homo sapiens, UniProt Q06546 1-454)
T3 sequence: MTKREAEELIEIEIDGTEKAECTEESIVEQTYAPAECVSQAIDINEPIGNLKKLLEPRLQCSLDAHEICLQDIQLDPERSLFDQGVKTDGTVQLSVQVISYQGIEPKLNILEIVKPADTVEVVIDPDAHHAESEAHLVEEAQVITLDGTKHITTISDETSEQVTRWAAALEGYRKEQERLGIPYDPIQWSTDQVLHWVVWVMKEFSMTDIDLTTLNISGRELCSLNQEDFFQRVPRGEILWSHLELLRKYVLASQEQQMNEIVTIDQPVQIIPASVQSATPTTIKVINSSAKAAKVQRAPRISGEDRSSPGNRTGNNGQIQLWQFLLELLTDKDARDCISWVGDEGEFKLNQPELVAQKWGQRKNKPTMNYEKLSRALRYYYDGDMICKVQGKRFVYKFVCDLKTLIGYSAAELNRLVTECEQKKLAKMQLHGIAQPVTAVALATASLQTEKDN
Summary of the method: as §1

[4] = biological target: T4, ERG (Homo sapiens, UniProt P11308 1-479)
T4 sequence: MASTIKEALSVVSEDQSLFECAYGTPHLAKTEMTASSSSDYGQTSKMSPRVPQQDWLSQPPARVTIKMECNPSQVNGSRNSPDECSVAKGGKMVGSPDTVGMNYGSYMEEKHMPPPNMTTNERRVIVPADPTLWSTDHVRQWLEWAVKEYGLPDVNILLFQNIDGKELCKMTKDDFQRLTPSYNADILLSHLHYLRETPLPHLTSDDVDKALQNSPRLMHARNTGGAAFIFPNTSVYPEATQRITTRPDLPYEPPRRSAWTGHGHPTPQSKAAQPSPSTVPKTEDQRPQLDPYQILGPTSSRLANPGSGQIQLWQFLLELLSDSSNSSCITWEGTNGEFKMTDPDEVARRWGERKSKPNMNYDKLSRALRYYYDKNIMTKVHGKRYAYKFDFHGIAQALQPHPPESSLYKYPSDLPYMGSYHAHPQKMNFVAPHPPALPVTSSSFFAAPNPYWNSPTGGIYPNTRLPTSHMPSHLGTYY
Summary of the method: as §1

[5] = biological target: ELF1 (Homo sapiens, UniProt P32519 1-619)
Summary of the method: as §1

[6] = biological target: T5, EHF (Homo sapiens, UniProt Q9NZC4 1-300)
T5 sequence: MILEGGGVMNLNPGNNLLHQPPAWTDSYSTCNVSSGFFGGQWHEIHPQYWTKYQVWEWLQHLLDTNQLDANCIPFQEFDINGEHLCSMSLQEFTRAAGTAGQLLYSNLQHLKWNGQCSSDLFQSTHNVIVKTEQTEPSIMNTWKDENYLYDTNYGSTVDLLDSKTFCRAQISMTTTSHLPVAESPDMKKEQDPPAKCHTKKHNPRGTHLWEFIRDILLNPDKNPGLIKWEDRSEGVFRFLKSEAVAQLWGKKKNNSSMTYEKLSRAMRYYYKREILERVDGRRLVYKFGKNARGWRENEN
Summary of the method: as §1

[7] = biological target: SPI1 (Homo sapiens, UniProt P17947 1-270)
Summary of the method: as §1

[8] = biological target: SPIB (Homo sapiens, UniProt Q01892 1-262)
Summary of the method: as §1

[9] = biological target: T6, ELK3 (Homo sapiens, UniProt P41970 1-407)
T6 sequence: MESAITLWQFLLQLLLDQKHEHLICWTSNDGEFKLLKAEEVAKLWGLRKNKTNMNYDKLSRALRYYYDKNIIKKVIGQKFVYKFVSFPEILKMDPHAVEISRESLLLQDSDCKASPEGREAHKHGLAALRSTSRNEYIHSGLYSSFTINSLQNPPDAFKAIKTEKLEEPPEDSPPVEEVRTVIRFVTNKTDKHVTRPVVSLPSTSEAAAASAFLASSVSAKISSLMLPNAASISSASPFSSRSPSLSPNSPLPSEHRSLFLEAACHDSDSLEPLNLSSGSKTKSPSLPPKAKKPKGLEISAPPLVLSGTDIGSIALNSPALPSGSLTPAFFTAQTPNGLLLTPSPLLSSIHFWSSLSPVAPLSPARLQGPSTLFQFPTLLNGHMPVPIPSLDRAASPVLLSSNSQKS
Summary of the method: as §1

[10] = biological target: T7, FEV (Homo sapiens, UniProt Q99581 1-238)
T7 sequence: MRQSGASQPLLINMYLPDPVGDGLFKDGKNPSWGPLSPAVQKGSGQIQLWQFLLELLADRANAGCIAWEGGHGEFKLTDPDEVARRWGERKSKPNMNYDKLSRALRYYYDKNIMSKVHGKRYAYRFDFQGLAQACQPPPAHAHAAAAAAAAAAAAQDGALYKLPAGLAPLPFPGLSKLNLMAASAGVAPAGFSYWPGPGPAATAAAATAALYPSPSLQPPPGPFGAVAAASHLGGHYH
Summary of the method: as §1

[11] = biological target: ETV5 (Homo sapiens, UniProt P41161 1-510)
Summary of the method: as §1

[12] = biological target: T8, SPIC (Homo sapiens, UniProt Q8N5J4 1-248)
T8 sequence: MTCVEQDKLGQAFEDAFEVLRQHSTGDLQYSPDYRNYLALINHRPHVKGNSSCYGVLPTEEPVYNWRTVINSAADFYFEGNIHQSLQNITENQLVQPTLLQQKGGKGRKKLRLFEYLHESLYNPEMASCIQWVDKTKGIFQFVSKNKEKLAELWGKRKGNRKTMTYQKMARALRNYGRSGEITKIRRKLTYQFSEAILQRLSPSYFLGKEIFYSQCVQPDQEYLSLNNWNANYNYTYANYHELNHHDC
Summary of the method: as §1

[13] = biological target: ELF4 (Homo sapiens, UniProt Q99607 1-663)
Summary of the method: as §1

[14] = biological target: T9, ELK4 (Homo sapiens, UniProt P28324-2 1-405)
T9 sequence: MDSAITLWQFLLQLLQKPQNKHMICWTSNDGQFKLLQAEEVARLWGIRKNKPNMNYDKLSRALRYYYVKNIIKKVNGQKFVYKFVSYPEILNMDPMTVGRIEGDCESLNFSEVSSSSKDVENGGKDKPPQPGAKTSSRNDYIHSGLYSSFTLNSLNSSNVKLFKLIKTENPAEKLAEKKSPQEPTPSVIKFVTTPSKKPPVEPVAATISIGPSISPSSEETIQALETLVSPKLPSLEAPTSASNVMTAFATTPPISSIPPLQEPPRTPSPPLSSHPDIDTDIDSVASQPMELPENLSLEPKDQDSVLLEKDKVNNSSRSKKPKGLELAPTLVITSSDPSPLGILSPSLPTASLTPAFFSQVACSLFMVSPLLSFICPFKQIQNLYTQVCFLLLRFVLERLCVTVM
Summary of the method: as §1

[15] = biological target: T10, ETV2 (Homo sapiens, UniProt O00321 1-342)
T10 sequence: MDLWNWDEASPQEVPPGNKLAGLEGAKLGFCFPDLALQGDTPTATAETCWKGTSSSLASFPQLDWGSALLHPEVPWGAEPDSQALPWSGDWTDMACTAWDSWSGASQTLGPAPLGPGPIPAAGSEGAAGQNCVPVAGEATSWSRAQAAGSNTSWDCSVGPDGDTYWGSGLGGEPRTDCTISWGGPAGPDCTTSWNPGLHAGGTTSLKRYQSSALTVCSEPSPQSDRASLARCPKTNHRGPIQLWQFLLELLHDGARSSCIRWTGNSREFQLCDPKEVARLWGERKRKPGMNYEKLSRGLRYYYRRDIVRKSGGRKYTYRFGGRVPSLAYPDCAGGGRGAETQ
Summary of the method: as §1

[16] = biological target: T11, ELF3 (Homo sapiens, UniProt P78545 1-371)
T11 sequence: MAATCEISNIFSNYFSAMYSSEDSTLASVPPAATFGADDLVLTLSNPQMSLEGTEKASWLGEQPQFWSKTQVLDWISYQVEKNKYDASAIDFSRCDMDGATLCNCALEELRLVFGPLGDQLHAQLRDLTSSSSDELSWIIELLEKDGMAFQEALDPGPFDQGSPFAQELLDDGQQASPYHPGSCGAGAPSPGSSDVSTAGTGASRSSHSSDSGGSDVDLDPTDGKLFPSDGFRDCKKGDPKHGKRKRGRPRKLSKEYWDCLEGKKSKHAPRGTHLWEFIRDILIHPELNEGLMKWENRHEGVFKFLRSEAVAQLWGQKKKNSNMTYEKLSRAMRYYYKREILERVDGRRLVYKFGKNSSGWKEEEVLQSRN
Summary of the method: as §1

[17] = biological target: ETV1 (Homo sapiens, UniProt P50549 1-477)
Summary of the method: as §1

ETV1, sequence (P50549 whole entry): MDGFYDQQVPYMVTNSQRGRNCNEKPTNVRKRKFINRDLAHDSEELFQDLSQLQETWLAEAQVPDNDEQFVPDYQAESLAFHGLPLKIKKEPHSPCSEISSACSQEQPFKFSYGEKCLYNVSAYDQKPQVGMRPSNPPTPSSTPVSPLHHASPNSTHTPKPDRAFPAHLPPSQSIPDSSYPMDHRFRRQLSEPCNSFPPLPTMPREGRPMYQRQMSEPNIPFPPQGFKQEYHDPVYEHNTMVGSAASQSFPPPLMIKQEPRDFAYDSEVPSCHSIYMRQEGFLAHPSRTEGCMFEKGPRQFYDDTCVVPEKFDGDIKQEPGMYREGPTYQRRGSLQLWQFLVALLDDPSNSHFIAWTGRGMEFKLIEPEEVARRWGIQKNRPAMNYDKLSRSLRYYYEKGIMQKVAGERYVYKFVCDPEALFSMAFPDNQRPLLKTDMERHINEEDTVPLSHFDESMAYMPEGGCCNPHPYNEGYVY
ELF4, sequence (Q99607 whole entry): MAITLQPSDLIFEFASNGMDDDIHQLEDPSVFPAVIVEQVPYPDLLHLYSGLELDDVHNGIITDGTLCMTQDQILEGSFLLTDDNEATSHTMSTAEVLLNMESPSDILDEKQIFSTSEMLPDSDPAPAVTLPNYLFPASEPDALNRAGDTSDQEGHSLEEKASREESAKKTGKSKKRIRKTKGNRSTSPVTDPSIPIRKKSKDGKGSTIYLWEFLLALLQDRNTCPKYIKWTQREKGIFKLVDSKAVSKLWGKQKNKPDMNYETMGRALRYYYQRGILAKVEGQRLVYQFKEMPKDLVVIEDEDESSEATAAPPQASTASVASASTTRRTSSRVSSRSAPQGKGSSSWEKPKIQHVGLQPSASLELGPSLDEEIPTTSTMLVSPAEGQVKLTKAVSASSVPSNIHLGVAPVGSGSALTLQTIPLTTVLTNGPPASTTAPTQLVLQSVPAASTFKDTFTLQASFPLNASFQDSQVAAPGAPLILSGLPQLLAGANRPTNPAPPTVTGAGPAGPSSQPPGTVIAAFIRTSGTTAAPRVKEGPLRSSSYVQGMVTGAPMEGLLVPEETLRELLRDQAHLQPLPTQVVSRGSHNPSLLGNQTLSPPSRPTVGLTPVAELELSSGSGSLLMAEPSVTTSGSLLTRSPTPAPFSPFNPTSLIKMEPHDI
ETV5, sequence (P41161 whole entry): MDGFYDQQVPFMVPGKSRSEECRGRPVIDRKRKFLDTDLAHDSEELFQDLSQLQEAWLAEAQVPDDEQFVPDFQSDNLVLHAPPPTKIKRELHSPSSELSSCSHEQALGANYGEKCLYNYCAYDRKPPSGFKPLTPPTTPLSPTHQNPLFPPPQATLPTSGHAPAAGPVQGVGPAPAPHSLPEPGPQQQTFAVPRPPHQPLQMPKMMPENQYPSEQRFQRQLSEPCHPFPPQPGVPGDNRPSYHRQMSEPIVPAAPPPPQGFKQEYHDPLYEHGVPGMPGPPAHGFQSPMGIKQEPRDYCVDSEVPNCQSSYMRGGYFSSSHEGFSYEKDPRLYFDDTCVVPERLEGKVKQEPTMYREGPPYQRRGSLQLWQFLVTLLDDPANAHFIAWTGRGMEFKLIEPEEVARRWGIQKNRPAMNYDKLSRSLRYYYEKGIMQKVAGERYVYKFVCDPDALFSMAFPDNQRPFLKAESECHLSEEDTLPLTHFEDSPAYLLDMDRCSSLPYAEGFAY
ELF1, sequence (P32519 whole entry): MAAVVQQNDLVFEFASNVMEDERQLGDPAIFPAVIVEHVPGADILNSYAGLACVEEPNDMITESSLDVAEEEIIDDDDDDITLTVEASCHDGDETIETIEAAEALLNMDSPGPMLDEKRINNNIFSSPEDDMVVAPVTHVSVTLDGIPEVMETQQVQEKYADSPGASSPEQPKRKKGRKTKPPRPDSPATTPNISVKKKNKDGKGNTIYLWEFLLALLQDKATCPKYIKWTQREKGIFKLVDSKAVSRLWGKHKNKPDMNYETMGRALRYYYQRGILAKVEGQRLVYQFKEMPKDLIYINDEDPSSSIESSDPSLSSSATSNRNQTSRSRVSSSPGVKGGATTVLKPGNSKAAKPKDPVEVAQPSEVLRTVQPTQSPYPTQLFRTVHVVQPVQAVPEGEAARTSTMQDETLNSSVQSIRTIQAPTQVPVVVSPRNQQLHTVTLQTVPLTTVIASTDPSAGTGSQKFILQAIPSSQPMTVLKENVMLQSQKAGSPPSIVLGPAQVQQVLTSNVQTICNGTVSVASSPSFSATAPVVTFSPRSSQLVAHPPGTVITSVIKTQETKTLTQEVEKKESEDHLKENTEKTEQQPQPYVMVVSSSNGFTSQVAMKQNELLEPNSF
SPIB, sequence (Q01892 whole entry): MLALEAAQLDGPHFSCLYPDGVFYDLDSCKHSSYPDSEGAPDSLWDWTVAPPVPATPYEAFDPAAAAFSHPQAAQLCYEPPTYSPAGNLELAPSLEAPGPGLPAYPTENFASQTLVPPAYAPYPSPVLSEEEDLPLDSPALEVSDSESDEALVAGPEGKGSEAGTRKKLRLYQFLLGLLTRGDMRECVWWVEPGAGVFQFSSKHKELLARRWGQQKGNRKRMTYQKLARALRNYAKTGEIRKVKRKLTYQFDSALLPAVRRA

CGCACT
binding signal [1]: 1.12 fold enrichment (6-mer frequency, TF over GST control)
binding signal [2]: 1.33 fold enrichment (6-mer frequency, TF over GST control)
binding signal [3]: 1.28 fold enrichment (6-mer frequency, TF over GST control)
binding signal [4]: 1.21 fold enrichment (6-mer frequency, TF over GST control)
binding signal [5]: 1.22 fold enrichment (6-mer frequency, TF over GST control)
binding signal [6]: 1.29 fold enrichment (6-mer frequency, TF over GST control)
binding signal [7]: 1.41 fold enrichment (6-mer frequency, TF over GST control)
binding signal [8]: 1.27 fold enrichment (6-mer frequency, TF over GST control)
binding signal [9]: 1.24 fold enrichment (6-mer frequency, TF over GST control)
binding signal [10]: 1.32 fold enrichment (6-mer frequency, TF over GST control)
binding signal [11]: 1.28 fold enrichment (6-mer frequency, TF over GST control)
binding signal [12]: 1.04 fold enrichment (6-mer frequency, TF over GST control)
binding signal [13]: 1.29 fold enrichment (6-mer frequency, TF over GST control)
binding signal [14]: 1.1 fold enrichment (6-mer frequency, TF over GST control)
binding signal [15]: 1.29 fold enrichment (6-mer frequency, TF over GST control)
binding signal [16]: 1.26 fold enrichment (6-mer frequency, TF over GST control)
binding signal [17]: 1.23 fold enrichment (6-mer frequency, TF over GST control)
